PubChem BioAssay (NCATS)
Results filed as inconclusive are left out. Active and inactive are the calls of the source. Calls come from the whole dose curve; as a rule, active = well fitted inhibition curve with a large enough effect; inconclusive = small, poorly fitted or top-dose-only effect; inactive = flat fitted curve, though single readings scatter.

molecular target: Lysine-specific demethylase 5B (Homo sapiens) (UniProt Q9UGL1); test: Optimization screen for KDM5B Histone Demethylases FDH coupled qHTS against the LOPAC library (AID 1347166); conditions: KDM5B demethylation, FDH-coupled NADH fluorescence (FDH is formaldehyde dehydrogenase); at 57.5 µM (top of the series); note: 0% is about no effect
Sequence (Q9UGL1 whole entry, looked up): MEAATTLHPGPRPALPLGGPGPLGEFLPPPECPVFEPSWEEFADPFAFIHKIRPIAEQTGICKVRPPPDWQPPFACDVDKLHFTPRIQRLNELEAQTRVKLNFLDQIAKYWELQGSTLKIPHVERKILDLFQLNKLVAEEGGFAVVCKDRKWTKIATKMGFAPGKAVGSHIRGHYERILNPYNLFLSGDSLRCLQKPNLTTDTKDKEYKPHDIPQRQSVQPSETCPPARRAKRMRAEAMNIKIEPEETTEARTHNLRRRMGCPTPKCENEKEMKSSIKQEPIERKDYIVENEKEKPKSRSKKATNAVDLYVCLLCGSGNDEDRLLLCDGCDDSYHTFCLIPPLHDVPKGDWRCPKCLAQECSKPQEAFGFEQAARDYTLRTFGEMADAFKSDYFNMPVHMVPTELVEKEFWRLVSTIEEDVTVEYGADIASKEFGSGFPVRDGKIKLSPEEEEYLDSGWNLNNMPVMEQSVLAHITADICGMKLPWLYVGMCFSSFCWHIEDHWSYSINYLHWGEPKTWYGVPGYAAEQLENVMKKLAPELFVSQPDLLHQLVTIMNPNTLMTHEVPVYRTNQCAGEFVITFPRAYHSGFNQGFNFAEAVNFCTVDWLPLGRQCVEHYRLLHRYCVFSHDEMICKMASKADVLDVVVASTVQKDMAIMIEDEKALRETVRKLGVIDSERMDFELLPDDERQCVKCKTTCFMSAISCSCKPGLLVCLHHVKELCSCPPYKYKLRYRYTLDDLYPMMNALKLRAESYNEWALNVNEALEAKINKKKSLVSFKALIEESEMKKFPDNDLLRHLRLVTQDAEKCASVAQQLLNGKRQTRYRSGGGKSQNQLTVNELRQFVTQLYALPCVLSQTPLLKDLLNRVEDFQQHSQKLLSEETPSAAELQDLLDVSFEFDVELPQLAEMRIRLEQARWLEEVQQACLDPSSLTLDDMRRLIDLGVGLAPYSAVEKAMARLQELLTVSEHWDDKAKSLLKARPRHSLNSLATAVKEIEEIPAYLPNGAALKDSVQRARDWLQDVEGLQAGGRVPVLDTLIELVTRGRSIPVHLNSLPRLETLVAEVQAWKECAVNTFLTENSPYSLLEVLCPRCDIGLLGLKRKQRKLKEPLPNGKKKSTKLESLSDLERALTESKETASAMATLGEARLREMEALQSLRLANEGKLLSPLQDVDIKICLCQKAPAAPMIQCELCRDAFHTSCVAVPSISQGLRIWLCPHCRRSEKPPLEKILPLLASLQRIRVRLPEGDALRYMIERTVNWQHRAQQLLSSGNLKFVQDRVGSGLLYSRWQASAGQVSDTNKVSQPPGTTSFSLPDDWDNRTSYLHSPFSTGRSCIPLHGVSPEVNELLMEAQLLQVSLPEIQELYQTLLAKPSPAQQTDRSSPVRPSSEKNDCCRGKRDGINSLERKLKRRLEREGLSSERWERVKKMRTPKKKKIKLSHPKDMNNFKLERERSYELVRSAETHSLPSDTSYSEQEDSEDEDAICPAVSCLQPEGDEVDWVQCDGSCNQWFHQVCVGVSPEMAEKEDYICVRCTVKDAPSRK
Source text: Assay Submitter (PI): Qin Yan, Ph.D. (Yale University) and Xiaodong Cheng, Ph.D. (MD Anderson)
This project was funded as part of the NCI NEXT Program and Chemical Biology Consortium (CBC)
The histone demethylases, KDM5A and KDM5B catalyze the demethylation of lysine 4 on histone H3 (H3K4me3/2). They
are overexpressed in a variety of cancers and have been implicated in cancer cell growth, metastasis, drug resistance, and tumor growth. KDM5A is amplified and overexpressed in breast and gastric cancer; and is translocated in leukemia. While KDM5B is highly expressed in human mammary tumors and breast cancer cell lines, but not in normal adult breast tissue. Moreover, knockdown of KDM5B leads to upregulation of tumor suppressor genes, including BRCA1. The goal of this project is to employ qHTS to identify selective small molecule inhibitors of KDM5A/B demethylase activity to better understand the role of KDM5 in cancer and to develop novel therapies.
We employed an FDH-coupled assay previously reported by Sakurai et al. to monitor in vitro KDM5 demethylase activity. Compounds showing dose response inhibition are re-acquired, validated, and tested for non-specific interference with the formaldehyde dehydrogenase (FDH) counterscreen. True inhibitors are validated using an AlphaLisa secondary screen, which employs an H3K4(me2-1)-specific antibody to monitor demethylation of a biotin-tagged H3K4(me3) peptide substrate. Inhibitors are profiled against KDM4A and KDM6A AlphaLisa counterscreens to determine level of demethylase specificity; and against the TruHits counterscreen to eliminate non-specific inhibitory activity on the AlphaLISA detection method. Selective inhibitors identified from the primary and secondary screening are tested in cells using immunofluorescence to monitor global H3K4 tri-methylation as a measure of KDM5A/B inhibition. This assay is run against the NCGC Lopac collection of about 1,200 compounds to evaluate its amenability to quantitative High Throughput Screening (qHTS) platform.
Early Translation Branch (ETB)
National Center for Advancing Translational Sciences (NCATS), Rockville, MD
National Institute of Health (NIH), Bethesda, Maryland
[1] Sakurai, M et al. A miniaturized screen for inhibitors of Jumonji histone demethylases. Mol Biosyst. 2010 Feb;6(2):357-64. doi: 10.1039/b912993f. Epub 2009 Oct 8.
1536-well Black, solid bottom, medium binding assay plate is purchased from Greiner Bio-one. The enzymes (KDM5B) and substrate (H3K4me3/2) are provided by the principal investigators. The buffer for this assay is composed of 50mM HEPES at pH 7.5 with 0.01% Tween-20.
FDH coupled qHTS protocol:
Three microliter enzyme mix (buffer + 200nM KDM5BDeltaAP final concentration) is dispensed into the assay plate using the BioRAPTR Flying Reagent Dispenser (FRD; Beckton-Dickenson). Compound (at various final concentration) and control solution is pin transferred to the assay plate using the Kalypsys 1536-pin tool apparatus. The assay plate is incubated for 10 min at room temperature followed by addition of 1uL substrate mix (buffer + 100uM ascorbic acid, 50uM ferrous ammonium sulfate, 12.5uM H3K4Me3, 25uM a-ketoglutarate, 0.25 mM NAD+, 0.25 U/mL formaldehyde dehydrogenase using the FRD yielding a total reaction volume of 4 uL. Initial fluorescence (Read1) is detected using the PerkinElmer ViewLux plate reader equipped with 340 nm excitation and 450 nm emission filters. The final fluorescence (Read2) signal is obtained after 30 min of room temperature incubation. Delta RFU is calculated (Read2 - Read1) and is used to generated dose response curves

| SMILES | activity, negative = inhibition |
| --- | --- |
| O=C(O)C1CCCN(CCC=C(c2ccccc2)c2ccccc2)C1 (configuration not stated) | -3.3% (inactive) |
| CC1=C(C(=O)O)N2C(=O)[C@@H](NC(=O)C(N)c3ccccc3)[C@H]2SC1 (some centres not stated) | -17.9% (inactive) |
| CC1CC2C3CCC4=CC(=O)C=C[C@]4(C)[C@@]3(F)[C@@H](O)C[C@]2(C)[C@@]1(O)C(=O)CO (some centres not stated) | -6.72% (inactive) |
| CCCCS(=N)(=O)CCC(N)C(=O)O (configuration not stated) | -3.95% (inactive) |
| CCN1CCCC1CNC(=O)c1cc(S(N)(=O)=O)ccc1OC (configuration not stated) | 2.22% (inactive) |
| N[C@@H](Cc1ccc(O)c(O)c1)C(=O)O | 0.726% (inactive) |
| CC(=O)[C@H]1CC[C@H]2[C@@H]3CCC4=CC(=O)CC[C@]4(C)[C@H]3CC[C@]12C | -4.17% (inactive) |
| Nc1nc(N)c2nc(CNc3ccc(C(=O)NC(CCC(=O)O)C(=O)O)cc3)cnc2n1 (configuration not stated) | -994% (active) |
| NC(=O)c1ccc2[nH]ccc2c1 | -16.4% (inactive) |
| CC(C)NCC(O)c1ccc(NS(C)(=O)=O)cc1 (configuration not stated) | -4.54% (inactive) |
| CCN(CC)CCn1c(=O)c(Cc2ccc(OC)cc2)nc2ccccc21 | -17% (inactive) |
| CCN(CC)CC#CCOC(=O)C(O)(c1ccccc1)C1CCCCC1 (configuration not stated) | -11% (inactive) |
